Where “and” joins values, the source holds several entries; their conditions need not be identical. Equal entries are not always repeated. Results filed as inconclusive are left out. Calls of active or inactive are those of the source. Unless noted, calls follow the shape of the full dose curve.
Legend:
[1] = target: Glucocorticoid receptor (Homo sapiens) (UniProt P04150); test: qHTS assay for small molecule agonists of glucocorticoid receptor signaling (AID 588532; active = well fitted curve in the direction sought with a large enough effect in the signal ratio, with a control signal flat; the % refers to the signal ratio;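 also: 100% = dexamethasone at 0.1 µM and 0% = DMSO only wells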); details: HeLa MMTV-bla, beta-lactamase ratio, agonist, 18 h; activation: stronger effect = higher value, percent of dexamethasone control, DMSO zero
Sequence of Glucocorticoid receptor (Homo sapiens) (P04150 whole entry, looked up): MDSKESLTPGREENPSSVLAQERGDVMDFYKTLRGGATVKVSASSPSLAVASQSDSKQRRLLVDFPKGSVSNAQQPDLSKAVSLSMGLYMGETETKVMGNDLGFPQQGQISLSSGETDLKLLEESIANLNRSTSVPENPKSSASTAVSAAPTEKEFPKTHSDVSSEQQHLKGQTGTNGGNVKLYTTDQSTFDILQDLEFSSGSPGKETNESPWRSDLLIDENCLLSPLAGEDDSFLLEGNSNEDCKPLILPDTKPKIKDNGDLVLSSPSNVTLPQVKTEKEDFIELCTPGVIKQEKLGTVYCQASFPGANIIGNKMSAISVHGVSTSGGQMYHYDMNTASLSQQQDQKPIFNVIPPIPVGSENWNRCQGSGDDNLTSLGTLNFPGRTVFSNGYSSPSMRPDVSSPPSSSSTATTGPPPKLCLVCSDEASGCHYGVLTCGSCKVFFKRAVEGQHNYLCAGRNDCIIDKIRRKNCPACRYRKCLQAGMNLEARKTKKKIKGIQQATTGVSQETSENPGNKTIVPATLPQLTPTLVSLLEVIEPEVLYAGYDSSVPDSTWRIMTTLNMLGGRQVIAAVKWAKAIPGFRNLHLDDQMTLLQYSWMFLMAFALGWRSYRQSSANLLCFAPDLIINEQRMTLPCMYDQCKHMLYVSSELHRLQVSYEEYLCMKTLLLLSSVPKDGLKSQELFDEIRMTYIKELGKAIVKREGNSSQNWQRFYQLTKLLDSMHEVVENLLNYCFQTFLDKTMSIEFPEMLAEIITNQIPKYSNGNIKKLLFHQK
Method in brief: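 Quantitative HTS using CellSensor MMTV-bla HeLa cells in charcoal/dextran-treated serum; compounds tested up to 92 uM. After 18 h at 37 C, CCF4 dye reported reporter induction.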

[2] = target: Peroxisome proliferator-activated receptor delta (Homo sapiens) (UniProt Q03181); test: qHTS assay for small molecule agonists of peroxisome proliferator-activated receptor delta signaling (AID 588534);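 also: 0% = DMSO basal wells and 100% = positive control agonist at 10 µM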
Sequence of Peroxisome proliferator-activated receptor delta (Homo sapiens) (Q03181 whole entry, looked up): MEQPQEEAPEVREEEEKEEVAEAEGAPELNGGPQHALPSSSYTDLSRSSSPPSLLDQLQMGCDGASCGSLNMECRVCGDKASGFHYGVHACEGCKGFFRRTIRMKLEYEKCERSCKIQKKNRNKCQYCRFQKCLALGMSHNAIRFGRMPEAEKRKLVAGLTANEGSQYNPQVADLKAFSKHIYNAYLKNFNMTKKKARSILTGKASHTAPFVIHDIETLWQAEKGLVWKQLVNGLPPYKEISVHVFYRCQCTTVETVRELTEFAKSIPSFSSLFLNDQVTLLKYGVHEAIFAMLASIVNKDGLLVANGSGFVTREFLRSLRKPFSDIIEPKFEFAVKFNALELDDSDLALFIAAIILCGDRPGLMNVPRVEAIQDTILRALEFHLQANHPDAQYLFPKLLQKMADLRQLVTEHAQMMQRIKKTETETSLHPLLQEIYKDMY
Method in brief: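 Fluorescence from CCF4 substrate cleavage by beta-lactamase reporter, read 2 hrs at RT, measured agonist activity. Compounds were tested with 18 hrs exposure at 37 C. Concentration-response data fitted to Hill equation.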

[3] = qHTS assay for small molecule antagonists of peroxisome proliferator-activated receptor delta signaling (AID 588535; active = well fitted inhibition curve with a large enough effect in the signal ratio, with a control signal flat, not every such curve was filed as active; the % refers to the signal ratio;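 as to max response: cells co-treated with a PPAR-delta agonist as stimulator during compound exposure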); details: HEK293T PPARd-UAS-bla, beta-lactamase FRET ratio, 18 h; 460 nm channel
Method in brief: (§1)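 HEK293T PPAR-delta-UAS-bla cells, 4000/well, 2% charcoal/dextran FBS; 5 h 37 C; cpd titration; 18 h 37 C; CCF4 2 h RT; FI 460/530 nm; Hill fit → IC50, efficacy.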

[4] = target: Peroxisome proliferator-activated receptor delta (Homo sapiens) (UniProt Q03181); test: as above
Method in brief: as §1

[5] = target: Peroxisome proliferator-activated receptor gamma (Homo sapiens) (UniProt P37231); test: qHTS assay for small molecule agonists of peroxisome proliferator-activated receptor gamma signaling (AID 588536; active = well fitted curve in the direction sought with a large enough effect in the signal ratio, with a control signal flat, not every such curve was filed as active; the % refers to the signal ratio;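 also: 0% = DMSO basal wells and 100% = rosiglitazone at 2 µM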)
Sequence of Peroxisome proliferator-activated receptor gamma (Homo sapiens) (P37231 whole entry, looked up): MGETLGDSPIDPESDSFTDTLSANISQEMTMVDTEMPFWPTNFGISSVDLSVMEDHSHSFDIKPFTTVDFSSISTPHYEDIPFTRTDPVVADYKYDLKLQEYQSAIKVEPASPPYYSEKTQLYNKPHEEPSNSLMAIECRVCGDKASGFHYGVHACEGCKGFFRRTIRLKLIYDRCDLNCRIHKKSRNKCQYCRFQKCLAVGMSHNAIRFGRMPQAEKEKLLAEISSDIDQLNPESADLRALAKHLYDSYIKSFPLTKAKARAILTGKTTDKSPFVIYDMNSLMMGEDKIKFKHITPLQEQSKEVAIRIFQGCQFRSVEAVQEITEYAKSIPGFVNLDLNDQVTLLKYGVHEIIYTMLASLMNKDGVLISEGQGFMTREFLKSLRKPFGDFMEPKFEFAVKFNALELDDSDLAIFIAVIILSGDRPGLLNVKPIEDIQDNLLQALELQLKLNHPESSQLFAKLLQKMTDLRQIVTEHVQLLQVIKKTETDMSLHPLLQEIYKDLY
Method in brief: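 Test agents, titrated, stimulated HEK293 UAS-bla cells overnight (16 h, 37 C). Substrate CCF4 was then added for two hours at room temperature before fluorescence reading.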

[6] = target: Peroxisome proliferator-activated receptor gamma (Homo sapiens) (UniProt P37231); test: qHTS assay for small molecule antagonists of peroxisome proliferator-activated receptor gamma signaling (AID 588537; active = well fitted inhibition curve with a large enough effect in the signal ratio, with a control signal flat, not every such curve was filed as active; the % refers to the signal ratio;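 also: reporter cells co-stimulated with 50 nM rosiglitazone agonist during compound treatment; % of control where 0% means no effect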)
Method in brief: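 Antagonist mode, beta-lactamase reporter in HEK293; charcoal/dextran FBS 1%; 3000 cells/well, 37 C 6-6.5 h; cpd titration + rosiglitazone 50 nM final, 16 h 37 C; CCF4, 2 h RT; 460/530 nm; Hill fit → IC50, efficacy.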

[7] = target: Vitamin D3 receptor (Homo sapiens) (UniProt P11473); test: qHTS assay for small molecule antagonists of vitamin D receptor signaling (AID 588541);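 also: receptor activated by calcitriol during compound treatment; series mostly up to about 77 µM; % is scaled to controls: 0 for no effect and ±100 for the full control effect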
Sequence of Vitamin D3 receptor (Homo sapiens) (P11473 whole entry, looked up): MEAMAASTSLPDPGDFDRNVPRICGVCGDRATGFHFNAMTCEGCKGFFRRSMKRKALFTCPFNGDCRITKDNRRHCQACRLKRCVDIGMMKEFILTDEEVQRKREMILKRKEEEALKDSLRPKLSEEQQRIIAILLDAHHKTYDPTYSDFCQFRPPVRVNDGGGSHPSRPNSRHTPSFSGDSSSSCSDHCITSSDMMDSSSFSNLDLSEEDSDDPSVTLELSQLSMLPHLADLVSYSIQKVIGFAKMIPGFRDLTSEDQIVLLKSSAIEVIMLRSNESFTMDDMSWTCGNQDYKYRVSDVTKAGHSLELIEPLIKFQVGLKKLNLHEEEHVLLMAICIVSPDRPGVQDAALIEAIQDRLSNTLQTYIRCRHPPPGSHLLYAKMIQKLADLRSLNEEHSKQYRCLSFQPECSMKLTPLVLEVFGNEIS
Method in brief: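 Antagonist-mode beta-lactamase reporter assay: HEK293T VDR-UAS-bla cells were exposed to titrated compound alongside 1-alpha,25-dihydroxyvitamin D3 at 3 nM final for 16 h. Values were normalized to the 50 nM agonist control and DMSO basal, with IC50 and efficacy from Hill equation fits.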

[8] = target: Vitamin D3 receptor (Homo sapiens) (UniProt P11473); test: qHTS assay for small molecule agonists of vitamin D receptor signaling (AID 588543);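 also: 0% = DMSO basal and 100% = reference agonist control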
Method in brief: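 Measured: β-lactamase reporter activity (CCF4, 405 nm excitation, 460/530 nm emission) in HEK293T VDR-UAS-bla cells after 16 h compound exposure at 37 °C. Normalization against 50 nM 1α,25-dihydroxyvitamin D3 and DMSO; Hill-fit EC50.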

[9] = target: Retinoic acid receptor RXR-alpha (Homo sapiens) (UniProt P19793); test: qHTS assay for small molecule agonists of retinoid X receptor alpha signaling (AID 588544);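 also: 0% = DMSO basal wells and 100% = reference agonist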
Sequence of Retinoic acid receptor RXR-alpha (Homo sapiens) (P19793 whole entry, looked up): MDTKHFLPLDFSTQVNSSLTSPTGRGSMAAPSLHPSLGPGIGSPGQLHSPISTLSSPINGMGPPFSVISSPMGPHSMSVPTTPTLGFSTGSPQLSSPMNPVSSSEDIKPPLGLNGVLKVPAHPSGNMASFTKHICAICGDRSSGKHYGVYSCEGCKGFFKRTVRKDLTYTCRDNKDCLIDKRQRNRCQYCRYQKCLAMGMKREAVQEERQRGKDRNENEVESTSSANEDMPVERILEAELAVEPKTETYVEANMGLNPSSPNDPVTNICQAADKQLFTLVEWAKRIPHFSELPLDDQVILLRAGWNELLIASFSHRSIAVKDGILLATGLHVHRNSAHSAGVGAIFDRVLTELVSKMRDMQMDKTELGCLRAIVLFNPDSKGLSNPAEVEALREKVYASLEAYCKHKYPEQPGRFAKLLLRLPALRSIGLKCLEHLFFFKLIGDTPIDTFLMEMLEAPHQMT

[10] = target: Thyroid hormone receptor beta (Homo sapiens) (UniProt P10828); test: qHTS assay for small molecule agonists of thyroid hormone receptor beta signaling (AID 588545);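 also: 0% = DMSO only and 100% = 10 nM T3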
Sequence of Thyroid hormone receptor beta (Homo sapiens) (P10828 whole entry, looked up): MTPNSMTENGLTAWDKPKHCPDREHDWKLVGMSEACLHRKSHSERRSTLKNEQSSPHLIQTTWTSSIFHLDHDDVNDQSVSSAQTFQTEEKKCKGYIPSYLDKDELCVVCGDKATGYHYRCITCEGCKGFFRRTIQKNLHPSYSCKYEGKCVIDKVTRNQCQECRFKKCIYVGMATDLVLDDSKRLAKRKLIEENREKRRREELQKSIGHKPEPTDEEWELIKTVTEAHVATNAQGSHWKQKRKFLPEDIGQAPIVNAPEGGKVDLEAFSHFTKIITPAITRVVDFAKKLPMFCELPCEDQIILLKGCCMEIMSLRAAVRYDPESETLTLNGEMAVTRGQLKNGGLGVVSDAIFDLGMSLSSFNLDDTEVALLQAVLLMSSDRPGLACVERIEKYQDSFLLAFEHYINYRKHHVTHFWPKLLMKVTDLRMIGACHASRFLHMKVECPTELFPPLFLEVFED
Method in brief: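 Compounds were tested as agonists in TR-UAS-bla-GripTite HEK 293 cells. After 18 hrs at 37 C, CCF4 substrate was added and fluorescence read after 2 hrs at room temperature.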

[11] = qHTS assay for small molecule antagonists of retinoid X receptor alpha signaling (AID 588546; active = well fitted inhibition curve with a large enough effect in the signal ratio, with a control signal flat, not every such curve was filed as active; the % refers to the signal ratio;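 also: cells stimulated with 9-cis-retinoic acid as agonist; % is scaled to controls: 0 for no effect and ±100 for the full control effect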); details: HEK293T RXRa-UAS-bla, beta-lactamase ratio, antagonist mode; measured here: W530 green channel, cytotoxicity proxy
Method in brief: (§2)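 Beta-lactamase reporter inhibition, read as CCF4 fluorescence ratio (ex 405, em 460/530 nm) after 2 h at RT. HEK293T UAS-bla cells, 2500/well, were stimulated with 9-cis-RA at 500 or 100 nM final alongside test compound for 18 h at 37 C.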

[12] = target: Retinoic acid receptor RXR-alpha (Homo sapiens) (UniProt P19793); test: as above; details: HEK293T RXRa-UAS-bla, beta-lactamase ratio, antagonist mode
Method in brief: as §2

[13] = qHTS assay for small molecule activators of the p53 signaling pathway (AID 651743; active = well fitted activation curve with a large enough effect in the signal ratio, not every such curve was filed as active; the % refers to the signal ratio; also: series mostly up to about 92 µM; % of control where 0% means no effect); details: HCT-116 p53RE-bla, beta-lactamase FRET ratio, 16 h; activation: stronger effect = higher value
Method in brief: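 Read-out is fluorescence intensity from the LiveBLAzer B/G FRET substrate, added for 2 hours at room temperature after HCT-116 p53RE-bla cells had been incubated with compounds for 16 hours at 37 C.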

[14] = qHTS assay for environmental chemicals that activate the Aryl hydrocarbon Receptor (AhR) signaling pathway (AID 651777; active = well fitted curve in the direction sought with a large enough effect; an effect the other way counts as inactive or inconclusive; also: % of control where 0% means no effect; nearly all actives have a fitted effect of over 15% in size); details: 1A2-DRE human hepatoma cells, luciferase, 24 h; activation: stronger effect = higher value
Method in brief: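 Quantitative HTS in stably transfected human liver-derived cells whose luciferase gene sits downstream of the CYP1A2 promoter and dioxin response element. After 24 hr exposure at 37 C, One-Glo luminescence was measured.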

[15] = target: Peroxisome proliferator-activated receptor alpha (Homo sapiens) (UniProt Q07869); test: qHTS assay for small molecule agonists of the peroxisome proliferator-activated receptor alpha (PPARalpha) signaling pathway (AID 651778; active = well fitted curve in the direction sought with a large enough effect; an effect the other way counts as inactive or inconclusive; also: % of control where 0% means no effect); details: PathHunter PPARalpha complementation, chemiluminescence, 6 h; max response: stronger effect = higher value
Sequence of Peroxisome proliferator-activated receptor alpha (Homo sapiens) (Q07869 whole entry, looked up): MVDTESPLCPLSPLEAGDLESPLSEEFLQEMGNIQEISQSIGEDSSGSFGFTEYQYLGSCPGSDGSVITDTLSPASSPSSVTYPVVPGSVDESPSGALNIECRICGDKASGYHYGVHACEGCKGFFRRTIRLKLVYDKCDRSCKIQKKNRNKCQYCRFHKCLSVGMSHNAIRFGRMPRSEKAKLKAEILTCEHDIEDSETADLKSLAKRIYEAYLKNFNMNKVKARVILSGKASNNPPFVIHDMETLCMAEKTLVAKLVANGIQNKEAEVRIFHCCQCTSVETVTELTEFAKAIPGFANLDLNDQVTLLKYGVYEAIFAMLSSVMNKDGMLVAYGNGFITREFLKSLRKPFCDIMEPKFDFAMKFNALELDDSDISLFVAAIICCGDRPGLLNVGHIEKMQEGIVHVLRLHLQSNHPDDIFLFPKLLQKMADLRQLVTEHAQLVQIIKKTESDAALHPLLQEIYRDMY
Method in brief: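 Chemiluminescence from complemented enzyme reported PPARalpha activation in cells after 6 hr of compound treatment at 37 C. The detection reagent was incubated for 60 min at room temperature, and compounds were scored as agonists.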

[16] = qHTS assay for small molecule agonists of the antioxidant response element (ARE) signaling pathway measured by Nrf2-dependant transcriptional activity (AID 720636; active = well fitted curve in the direction sought with a large enough effect in the repeat runs; an effect the other way counts as inactive or inconclusive; also: % of control where 0% means no effect)
Method in brief: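 Quantitative HTS format in HepG2 cells stably expressing an ARE-luciferase reporter; 16 hr compound treatment at 37 C, luciferase signal detected with ONE-Glo.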

[17] = qHTS assay for small molecule agonists of the antioxidant response element (ARE) signaling pathway measured by Nrf2-dependant transcriptional activity - cell viability counter screen (AID 720653; active = well fitted curve in the direction sought with a large enough effect in the repeat runs; an effect the other way counts as inactive or inconclusive; also: % is scaled to controls: 0 for no effect and ±100 for the full control effect); details: ARE-bla HepG2 viability, CellTiter-Glo ATP luminescence, 16 h; max response: stronger effect = lower value
Method in brief: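 Cytotoxicity counter screen: intracellular ATP quantified by CellTiter-Glo luminescence in the same ARE-bla HepG2 plates, after 16 h compound exposure and a 2 h beta-lactamase substrate step.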

[18] = qHTS assay for cell viability of the p53RE-bla HCT-116 cell line (AID 743292; active = well fitted curve in the direction sought with a large enough effect; an effect the other way counts as inactive or inconclusive; also: nearly all actives have a fitted effect of over 55% in size; also: potency is read from the fitted curve at half-maximal effect)
Method in brief: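 Viability of compound-treated p53RE-bla HCT-116 cells is taken from ATP-dependent luciferase luminescence. Treatment lasts 16 h at 37 C after a 5 h settling period; detection follows 30 min at room temperature.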

[19] = target: Nuclear receptor subfamily 1 group I member 2 (Rattus norvegicus) (UniProt Q9R1A7); test: qHTS assay for small molecule activators of the rat pregnane X receptor (rPXR) signaling pathway (AID 651751; call rule not given here; also: 0% is about no effect); details: rPXR reporter cells, luciferase (One-Glo), 24 h
Sequence of Nuclear receptor subfamily 1 group I member 2 (Rattus norvegicus) (Q9R1A7 whole entry, looked up): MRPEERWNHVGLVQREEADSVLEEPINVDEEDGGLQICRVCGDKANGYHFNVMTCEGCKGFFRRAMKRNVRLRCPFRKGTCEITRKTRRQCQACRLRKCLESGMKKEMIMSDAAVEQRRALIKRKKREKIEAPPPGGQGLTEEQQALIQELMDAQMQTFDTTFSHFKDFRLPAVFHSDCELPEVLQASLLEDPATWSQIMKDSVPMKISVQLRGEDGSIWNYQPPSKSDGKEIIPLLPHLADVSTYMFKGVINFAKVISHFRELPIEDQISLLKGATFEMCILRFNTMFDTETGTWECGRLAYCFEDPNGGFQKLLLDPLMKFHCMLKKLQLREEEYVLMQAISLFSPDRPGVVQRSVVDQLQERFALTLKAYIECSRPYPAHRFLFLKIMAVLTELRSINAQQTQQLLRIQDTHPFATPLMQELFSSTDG

[20] = qHTS assay for cell viability of HEK293 cells (AID 743288; active = well fitted curve in the direction sought with a large enough effect; an effect the other way counts as inactive or inconclusive; also: % is scaled to controls: 0 for no effect and ±100 for the full control effect; nearly all actives have a fitted effect of over 50% in size); details: ATP luminescence (CellTiter-Glo), 18 h; max response: stronger effect = lower value
Method in brief: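 Luminescent ATP quantitation served as the viability read-out. Cells (parental HEK293, 2,000/well) received compounds after at least 5 h at 37 C and were exposed for 18 h before a 30 min room-temperature reagent step.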

| SMILES | activation [1] | outcome [2] | max response [3] | Potency [4] | Potency [5] | Potency [6] | Potency [7] | outcome [8] | Potency [9] | Potency [10] | max response [11] | max response [12] | activation [13] | activation [14] | max response [15] | Potency [16] | max response [17] | Potency [18] | max response [19] | max response [20] |
| --- | --- | --- | --- | --- | --- | --- | --- | --- | --- | --- | --- | --- | --- | --- | --- | --- | --- | --- | --- | --- |
| O=C(O)C(F)(F)C(F)(F)C(F)(F)C(F)(F)C(F)(F)C(F)(F)C(F)(F)C(F)(F)F | -0.386% (inactive) and 5.13% (inactive) | inactive | -4.97% and -33.9% | inactive | inactive | inactive | inactive | inactive | inactive | inactive | -12.8% and -2.74% | 2.77% (inactive) and -39.3% (inactive) | 1.7% (inactive) | 2.07% (inactive) and 1.12% (inactive) | -1.46% (inactive) and 5.33% (inactive) | inactive | 4.68% (inactive) and -1.78% (inactive) | inactive | 1.17% (inactive) and 2.66% (inactive) |  |
| CC1=C(C(=O)Nc2ccccc2)S(=O)(=O)CCO1 |  |  |  |  | inactive |  |  |  |  | inactive |  |  |  | -2.25% (inactive) | -2.04% (inactive) |  |  | inactive | -5.83% (inactive) | -49.4% (inactive) |
| CC1(C)[C@H](C=C(Cl)Cl)[C@H]1C(=O)O[C@H](C#N)c1ccc(F)c(Oc2ccccc2)c1 | -0.69% (inactive) and -0.284% (inactive) | inactive | 27% | inactive | inactive | inactive | inactive |  |  | inactive | -5.65% | -6.52% (inactive) | -1.98% (inactive) and 0.257% (inactive) |  | -0.256% (inactive) and -0.375% (inactive) | inactive | -5.83% (inactive) and -7.88% (inactive) | inactive |  | -3.74% (inactive) and -16.6% (inactive) |
| COC(=O)/C=C(\C)OP(=O)(OC)OC | -1.06% (inactive) | inactive | -21.6% | inactive |  |  | inactive |  | inactive | inactive | -19.7% | -10.3% (inactive) | -3.2% (inactive) | 0.265% (inactive) | -1.45% (inactive) | inactive | 12.7% (inactive) | inactive | -0.069% (inactive) | -3.83% (inactive) |
| CC(C)C1(C)N=C(c2nc3ccccc3cc2C(=O)O)NC1=O (centres undefined) | 2.3% (inactive) | inactive |  |  |  | inactive | inactive | inactive | inactive | inactive | 6.33% | 4.25% (inactive) | 1.69% (inactive) | -0.47% (inactive) | 0.197% (inactive) | inactive | -2.59% (inactive) | inactive | -1.98% (inactive) | -6.66% (inactive) |
| CCOP(=S)(OCC)SCSP(=S)(OCC)OCC | -1.05% (inactive) | inactive | 36.7% | inactive | inactive | inactive | inactive | inactive |  | inactive | -10.3% | -4.31% (inactive) |  | 3.33% (inactive) | -1.9% (inactive) | inactive |  | inactive |  | -18.3% (inactive) |
| CC1(C)C(C(=O)OC(C#N)c2cccc(Oc3ccccc3)c2)C1(C)C (centres undefined) |  | inactive | 27.8% | inactive |  |  | inactive | inactive | inactive |  | -18.6% | -14.5% (inactive) | -5.39% (inactive) | -0.509% (inactive) | -0.276% (inactive) | inactive | -19.4% (inactive) | inactive |  | -11.3% (inactive) |
| CNP(=O)(OC)Oc1ccc(C(C)(C)C)cc1Cl (centres undefined) |  | inactive | 45% | inactive |  |  | inactive | inactive | inactive | inactive | 2.01% | 11.9% (inactive) | 6.28% (inactive) | 5.81% (inactive) | -2.32% (inactive) |  | 8.45% (inactive) | inactive | 11.5% (inactive) | -10.1% (inactive) |
| C=C(C)C(=O)OCC(CC)CCCC (centres undefined) | -12.2% (inactive) |  |  |  | inactive |  | inactive |  | inactive | inactive | -12.9% | -2.17% (inactive) | -3.24% (inactive) |  | 5.11% (inactive) | inactive | -12.5% (inactive) | inactive | -1.07% (inactive) |  |
| CC(C)OC(=O)C(O)(c1ccc(Br)cc1)c1ccc(Br)cc1 | -15% (inactive) |  |  |  |  |  | inactive | inactive |  |  |  |  |  | 8.09% (inactive) |  | inactive |  | 70.8 µM (active) |  | -24.4% (inactive) |
| ClCc1ccccc1Cl | -3.29% (inactive) |  |  |  | inactive | inactive | inactive | inactive | inactive | inactive | -6.52% | 0.106% (inactive) |  | 0.685% (inactive) | 1.31% (inactive) | inactive | -2.98% (inactive) | inactive | -0.702% (inactive) | -1.39% (inactive) |

From PubChem BioAssay (NCATS)
